Target: T1, OTUD6B (UniProt Q8N6M0)
T1 sequence (whole entry): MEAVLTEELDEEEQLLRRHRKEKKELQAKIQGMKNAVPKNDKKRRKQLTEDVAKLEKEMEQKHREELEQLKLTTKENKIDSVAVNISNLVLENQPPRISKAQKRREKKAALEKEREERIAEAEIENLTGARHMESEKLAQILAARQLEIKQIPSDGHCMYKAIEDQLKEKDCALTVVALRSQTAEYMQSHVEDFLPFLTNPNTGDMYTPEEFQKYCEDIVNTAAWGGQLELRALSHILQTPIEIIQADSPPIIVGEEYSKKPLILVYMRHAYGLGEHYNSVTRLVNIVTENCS
Experiment: log2 ratio of Biotin-Ahx-Ub-VS probe labelling (fragment/DMSO); higher = less target engagement (more negative = stronger competition), active = hit call of the paper (q ≤ 0.05, log2 ratio ≤ -1)
Conditions: compound concentration: 200 uM; treatment time: 3 h
Outline: (§1)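 Average log2 ratios of fragment over vehicle were obtained by unpaired t-test from global-median-normalised Spectronaut label-free quantities. Proteins with ≥2 unique peptides were included. HEK293T lysate (495 µg per sample) was treated in triplicate with fragment at 200 µM or vehicle for 3 h, then with Biotin-Ahx-Ub-VS at 0.5 µM final for 1 h, and labelled DUBs were NeutrAvidin-enriched and run by diaPASEF LC-MS/MS.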

Row | Compound | log2 ratio of Biotin-Ahx-Ub-VS probe labelling
1 | Cl.O=C(CCl)N1CCC(n2nc3ccccc3n2)CC1 | -0.35 (inactive)
2 | Cc1cccc(C)c1NC(=O)CCl | -0.307 (inactive)
3 | CCN(C(=O)CCl)C1CCS(=O)(=O)C1 (stereo not given) | -0.144 (inactive)
4 | Cl.O=C(CCl)N[C@H]1C[C@@H](n2cccn2)C1 | -0.0562 (inactive)
5 | Cc1ccc2nnc(CNC(=O)CCl)n2c1 | 0.146 (inactive)
6 | O=C(CCl)Nc1ccc(N2CCCC2=O)cc1 | 0.116 (inactive)
7 | Cl.O=C(CCl)NCc1ccnc(Oc2ccccc2F)c1 | -0.263 (inactive)
8 | O=C(CCl)N1CCC(S(=O)(=O)c2ccc(F)cc2)CC1 | -0.129 (inactive)
9 | Cl.O=C(CCl)N1CCn2ncc(O)c2C1 | -0.223 (inactive)
10 | Cc1cccc(NC(=O)CCl)c1C | -0.273 (inactive)
11 | CCN(C(=O)CCl)C1CCCCC1 | -0.00402 (inactive)
12 | O=C(CCl)NC1(c2ccc3c(c2)OCCO3)CCCC1 | -0.0936 (inactive)
13 | O=C(CCl)N1CCN(C(=O)Nc2ccccc2)CC1 | 0.0713 (inactive)
14 | O=C(CCl)NC(Cn1ccccc1=O)c1ccccc1 (stereo not given) | 0.102 (inactive)
15 | CC1CCc2onc(CNC(=O)CCl)c2C1 (stereo not given) | -0.0903 (inactive)
16 | O=C(CCl)N1CCCCCC1c1ncon1 (stereo not given) | -0.149 (inactive)
17 | Cc1cccc(N(CCC#N)C(=O)CCl)c1C | 0.027 (inactive)
18 | O=C(CCl)Nc1ccccc1C(F)(F)F | -0.447 (inactive)

Row | Compound | log2 ratio of Biotin-Ahx-Ub-VS probe labelling
19 | Cc1ccccc1OCC(=O)N1CCN(C(=O)CCl)CC1 | -0.157 (inactive)
20 | CN(C)C(=O)c1ccc(CNC(=O)CCl)cc1 | -0.0231 (inactive)
21 | Cl.Cn1cnc2cc(CNC(=O)CCl)ccc21 | -0.108 (inactive)
22 | N#Cc1ccc(CNC(=O)CCl)cc1 | 0.025 (inactive)
23 | Cc1nc(CN2CCCN(C(=O)CCl)CC2)no1.Cl | 0.121 (inactive)
24 | Cc1ccc(C)c(NC(=O)CCl)c1 | -0.56 (inactive)
25 | Cc1cc(CC(C)NC(=O)CCl)n[nH]1 (stereo not given) | -0.0562 (inactive)
26 | O=C(CCl)N1CCCN(C(=O)c2ccc(Cl)cc2)CC1 | -0.316 (inactive)
27 | Cl.O=C(CCl)NCCN1CCc2ccccc21 | -0.983 (inactive)
28 | CC1(NC(=O)CCl)CCS(=O)(=O)C1 (stereo not given) | -0.893 (inactive)
29 | N#Cc1ccc(Cl)cc1NC(=O)CCl | -0.0498 (inactive)
30 | O=C(CCl)N1CCCC1c1ccsc1 (stereo not given) | -0.452 (inactive)
31 | O=C(CCl)NCc1ccc(N2CCOCC2)nc1 | -0.139 (inactive)
32 | O=C(CCl)NCc1cccc(F)c1 | -0.0396 (inactive)
33 | COc1ccccc1C(C)NC(=O)CCl (stereo not given) | -0.401 (inactive)
34 | COc1ccc(Cl)cc1NC(=O)CCl | -0.594 (inactive)
35 | O=C(CCl)N1CCC(c2nc3ccccc3o2)CC1 | -0.508 (inactive)

Target: T2, OTUD7B (UniProt Q6GQQ9)
T2 sequence (whole entry): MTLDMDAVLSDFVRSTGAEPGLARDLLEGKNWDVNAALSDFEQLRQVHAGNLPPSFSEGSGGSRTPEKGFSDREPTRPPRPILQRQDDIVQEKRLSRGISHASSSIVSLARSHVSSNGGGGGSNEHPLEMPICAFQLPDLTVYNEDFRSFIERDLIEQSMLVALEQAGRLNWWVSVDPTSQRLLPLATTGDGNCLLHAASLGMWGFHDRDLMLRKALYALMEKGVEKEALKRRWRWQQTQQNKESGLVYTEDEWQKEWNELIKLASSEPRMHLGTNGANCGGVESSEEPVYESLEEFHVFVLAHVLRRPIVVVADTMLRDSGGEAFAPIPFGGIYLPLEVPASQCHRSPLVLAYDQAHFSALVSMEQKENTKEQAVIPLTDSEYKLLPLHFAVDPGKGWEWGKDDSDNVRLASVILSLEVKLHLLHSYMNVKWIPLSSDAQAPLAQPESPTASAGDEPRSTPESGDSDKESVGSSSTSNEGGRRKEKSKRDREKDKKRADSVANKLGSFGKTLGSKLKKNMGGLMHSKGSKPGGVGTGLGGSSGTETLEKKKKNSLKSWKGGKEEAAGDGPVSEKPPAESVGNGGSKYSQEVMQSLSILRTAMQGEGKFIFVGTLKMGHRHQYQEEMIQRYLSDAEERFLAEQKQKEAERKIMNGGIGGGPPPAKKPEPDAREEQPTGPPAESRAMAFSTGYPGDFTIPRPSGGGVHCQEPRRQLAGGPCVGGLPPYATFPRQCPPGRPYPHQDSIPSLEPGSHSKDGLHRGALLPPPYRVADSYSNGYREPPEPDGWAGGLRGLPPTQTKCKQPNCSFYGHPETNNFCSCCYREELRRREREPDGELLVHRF
Experiment: as above
Conditions: compound concentration: 200 uM; treatment time: 3 h
Outline: as §1

Row | Compound | log2 ratio of Biotin-Ahx-Ub-VS probe labelling
36 | Cl.O=C(CCl)N1CCC(n2nc3ccccc3n2)CC1 | -0.287 (inactive)
37 | Cc1cccc(C)c1NC(=O)CCl | -0.52 (inactive)
38 | CCN(C(=O)CCl)C1CCS(=O)(=O)C1 (stereo not given) | -0.284 (inactive)
39 | Cl.O=C(CCl)N[C@H]1C[C@@H](n2cccn2)C1 | -0.797 (inactive)
40 | Cc1ccc2nnc(CNC(=O)CCl)n2c1 | -0.395 (inactive)
41 | O=C(CCl)Nc1ccc(N2CCCC2=O)cc1 | -0.359 (inactive)
42 | Cl.O=C(CCl)NCc1ccnc(Oc2ccccc2F)c1 | -0.533 (inactive)
43 | O=C(CCl)N1CCC(S(=O)(=O)c2ccc(F)cc2)CC1 | -0.758 (inactive)
44 | Cl.O=C(CCl)N1CCn2ncc(O)c2C1 | -1.54 (active)
45 | Cc1cccc(NC(=O)CCl)c1C | -0.61 (inactive)
46 | CCN(C(=O)CCl)C1CCCCC1 | -0.011 (inactive)
47 | O=C(CCl)NC1(c2ccc3c(c2)OCCO3)CCCC1 | -0.638 (inactive)
48 | O=C(CCl)N1CCN(C(=O)Nc2ccccc2)CC1 | -0.112 (inactive)
49 | O=C(CCl)NC(Cn1ccccc1=O)c1ccccc1 (stereo not given) | -0.332 (inactive)
50 | CC1CCc2onc(CNC(=O)CCl)c2C1 (stereo not given) | -0.588 (inactive)
51 | O=C(CCl)N1CCCCCC1c1ncon1 (stereo not given) | -0.512 (inactive)
52 | Cc1cccc(N(CCC#N)C(=O)CCl)c1C | -1.2 (active)
53 | O=C(CCl)Nc1ccccc1C(F)(F)F | -0.668 (inactive)

Row | Compound | log2 ratio of Biotin-Ahx-Ub-VS probe labelling
54 | Cc1ccccc1OCC(=O)N1CCN(C(=O)CCl)CC1 | -0.203 (inactive)
55 | CN(C)C(=O)c1ccc(CNC(=O)CCl)cc1 | -0.351 (inactive)
56 | Cl.Cn1cnc2cc(CNC(=O)CCl)ccc21 | -0.399 (inactive)
57 | N#Cc1ccc(CNC(=O)CCl)cc1 | -0.865 (inactive)
58 | Cc1nc(CN2CCCN(C(=O)CCl)CC2)no1.Cl | 0.0504 (inactive)
59 | Cc1ccc(C)c(NC(=O)CCl)c1 | -0.844 (inactive)
60 | Cc1cc(CC(C)NC(=O)CCl)n[nH]1 (stereo not given) | -0.54 (inactive)
61 | O=C(CCl)N1CCCN(C(=O)c2ccc(Cl)cc2)CC1 | -0.767 (inactive)
62 | Cl.O=C(CCl)NCCN1CCc2ccccc21 | -0.675 (inactive)
63 | CC1(NC(=O)CCl)CCS(=O)(=O)C1 (stereo not given) | -1.2 (active)
64 | N#Cc1ccc(Cl)cc1NC(=O)CCl | -1.73 (active)
65 | O=C(CCl)N1CCCC1c1ccsc1 (stereo not given) | -0.521 (inactive)
66 | O=C(CCl)NCc1ccc(N2CCOCC2)nc1 | -0.502 (inactive)
67 | O=C(CCl)NCc1cccc(F)c1 | -0.597 (inactive)
68 | COc1ccccc1C(C)NC(=O)CCl (stereo not given) | -0.997 (inactive)
69 | COc1ccc(Cl)cc1NC(=O)CCl | -1.29 (active)
70 | O=C(CCl)N1CCC(c2nc3ccccc3o2)CC1 | -0.632 (inactive)
